CRFR2-BP antag – CRF-BP/CRF-R2 complex antagonism; HEK293 CRF-R2/CRF-BP, CRF-induced calcium fluorescence; inhibition, % at 11.8 µM; actives 0.59% (n = 350,000);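 active means inhibition of the ligand-induced calcium signal above about 50% at the single tested concentration, limit read from the data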
RTF Ca sens inh – cardiac RTF calcium desensitization; P19429+P45379; IANBD-labeled cardiac RTF, Ca2+ fluorescence; inhibition, % at 7.15 µM; actives 0.12% (n = 340,000); AID 493244;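 active means inhibition above the mean inhibition of all tested compounds plus 3 SD, cut at about 17% in these data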;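 further: assay run at fixed EC70 calcium of 1.6 mM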
Myeloid diff 2 – promotes myeloid progenitor differentiation; AID 624256; ER-HoxA9 myeloid progenitors, lysozyme-GFP differentiation, flow cytometry; calls only at 10 µM; actives 1% (n = 360,000);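 active means normalized GFP-positive differentiation at or above the plate's own cutoff, the solvent-only control mean plus 3 SD; inconclusive means no clear call, values can overlap the other calls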;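 further: cells exposed to compound for four days before flow analysis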
RTF Ca sens act – cardiac RTF calcium sensitization; P19429+P45379; IANBD-labeled TnC RTF fluorescence at EC20 calcium; 0% EC20 calcium, 100% full calcium; activation, % at 7.2 µM; actives 0.24% (n = 340,000);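 active means activation above the mean over all tested compounds plus 3 SD, cut at about 30% in these data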;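 further: rise in fluorescence read as greater calcium sensitivity of cardiac thin filaments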
CRFBP-R2 agonist – agonists of human CRF-binding protein/CRF-R2 receptor complex; HEK293 CRF-R2/CRF-BP, calcium dye fluorescence (FLIPR); percent of saturating CRF peptide response; AID 588473; actives 0.46% (n = 350,000); activation, % at 13.2 µM;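 active means activation of at least 50%, plus an integration ratio under a set limit after plate pattern correction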
A number is an active result; i = inactive; ? = inconclusive; nt = not tested or not shown; + = active, no number; ! = a repeat was not active. In the library only some 2.2% were active in any assay of this set; here they are far more common.

SMILES	CRFR2-BP antag	RTF Ca sens inh	Myeloid diff 2	RTF Ca sens act	CRFBP-R2 agonist
COc1cc(/C=C/C(=O)c2c(O)n(CCc3ccccc3)c(=O)[nH]c2=O)ccc1O	i	i	+	i	i
CCCCNC(=O)CN1C(=O)CN=C(c2ccccc2)c2ccccc21	i	i	i	i	i
COc1ccc(N2C(=O)NC(=O)/C(=C\c3cn(C)c4ccccc34)C2=O)cc1	i	i	i	523.3	119.9
O=C1NC(=O)N(CCNc2ncc(C(F)(F)F)cc2Cl)C(=O)C1/C=N/OCc1c(F)cccc1Cl (stereo not drawn)	61.5	i	i	i	i
CCN1/C(=C\C=C\C2=[N+](CC)c3ccccc3C2(C)C)C(C)(C)c2ccccc21	i	i	nt	895.5	260.2
O=C(CCl)Nc1nccs1	62.5	i	i	i	i
COc1ccc(OC)c(NC2=NCCCS2)c1	i	i	+	i	i
COc1ccc(Cn2c(N)c(C(=O)NCc3ccco3)c3nc4ccccc4nc32)cc1	i	i	+	i	i
C#C[C@]1(O)[C@H](O)CC2C3CC[C@H]4C[C@@H](O)CC[C@]4(C)C3CC[C@@]21C (stereo partly drawn)	nt	nt	+	nt	nt
O=C1CC2OCC=C3CN4CCC56c7ccccc7N1C5C2C3CC46O (stereo not drawn)	nt	nt	i	nt	nt
CN1C2CNC(=O)CC1C1CCC2C1 (stereo not drawn)	i	nt	i	nt	i
Cc1ccsc1C(=O)C1CCCN(Cc2cnc(N3CCCC3)s2)C1 (stereo not drawn)	i	i	i	i	i
Oc1cc(Cl)ccc1Oc1ccc(Cl)cc1Cl	i	i	i	i	i
CCCCn1c(=O)c(C(=O)Nc2ccccc2C)c(O)c2ccccc21	i	i	i	i	i
N#CC(C#N)=NNc1ccc(-n2ccc(C(F)(F)F)n2)cc1	i	i	i	i	52.7
Cc1cccc(N2C(=O)NC(=O)/C(=C\c3ccc(N4CCOCC4)cc3)C2=O)c1	72.2	i	i	i	i
CC(C)(C)c1cc([N+](=O)[O-])cc(C(C)(C)C)c1O	63.2	nt	nt	nt	68.0
COC(=O)Cn1cc(/C=C2\C(=O)NC(=O)N(c3ccc(OC)cc3)C2=O)c2ccccc21	i	i	i	i	81.4
Nc1c(C(=O)NCc2ccco2)c2nc3ccccc3nc2n1Cc1ccc(F)cc1	i	i	+	i	i
CCOC(=O)[C@]12Cc3ccccc3[C@H]1N(Cc1ccccc1)C(=O)c1ccccc12	i	i	i	i	i
c1ccc2c(CN3CCN(C4CCCCC4)CC3)c[nH]c2c1	i	i	i	i	i
Nc1cc(Cl)c2nonc2c1[N+](=O)[O-]	58.0	i	?	i	i
CCN(CC)c1ccc(/C=C/[N+](=O)[O-])cc1	i	i	i	i	250.6
COc1ccc(/C=C/C=C2C(=O)NC(=S)NC2=O)cc1	i	i	i	i	i
CC(=O)OC[C@]12CCC(C)=C[C@H]1O[C@@H]1[C@H](O)[C@@H](OC(C)=O)[C@@]2(C)[C@]12CO2	i	i	+	i	i
SMILES	CRFR2-BP antag	RTF Ca sens inh	Myeloid diff 2	RTF Ca sens act	CRFBP-R2 agonist
CN(C)c1ccc(C(=O)N/N=C/C23CC[C@@H](O)CC2(O)CC[C@@H]2[C@@H]3CCC3(C)C(C4=CC(=O)OC4)CCC23O)cc1 (stereo partly drawn)	54.4	i	i	i	i
Cc1cc(C)n(-c2ccc(NN=C(C#N)C#N)cc2)n1	i	i	i	i	52.9
CCCCn1c(O)c(C(C)=NCc2cc(OC)cc(OC)c2)c(=O)[nH]c1=O	i	i	+	i	i
CN1C(=O)NC(=O)C2(CCCC2)C1=O	i	i	i	i	i
CCCCn1c(O)c(C(CC)=NCc2cc(OC)cc(OC)c2)c(=O)[nH]c1=O	i	i	i	i	i
CCOC(=O)Cn1cc([N+](=O)[O-])nc1[N+](=O)[O-]	i	i	i	i	i
O=C(CCN1CC1)OCCOC(=O)CCN1CC1	i	i	i	i	i
CCCC1(CCC)C(=O)NC(=Nc2ccccc2)NC1=O	i	i	i	i	i
COc1ccc(C(=O)OCC2CN2c2cccc([N+](=O)[O-])c2)cc1 (stereo not drawn)	nt	nt	i	nt	nt
C=CCn1c(O)c(/C(C)=N/N2CCCCCC2)c(=O)[nH]c1=O	i	i	i	i	i
Nc1c(C(=O)NCc2ccco2)c2nc3ccccc3nc2n1Cc1ccccc1	i	i	i	i	i
N#C/C(=C\c1ccc(O)cc1)C(=O)O (tested in a mixture with another compound)	i	i	+	i	i
COc1cccc(CNCCc2c[nH]c3ccccc23)c1	i	i	i	i	i
O=c1[nH]c2ccccc2n1C1CCN(Cc2ccc(-c3nc4ccccc4nc3-c3ccccc3)cc2)CC1	nt	nt	i	nt	nt
COc1ccc(CN(CCc2c[nH]c3ccccc23)Cc2ccc(OC)cc2)cc1	63.2	i	i	i	i
Cc1ncc(C(=O)O)n1C(C)c1ccccc1 (stereo not drawn)	i	nt	i	nt	i
Cc1cc(/C=C2\C(=O)NC(=O)N(c3cccc(Br)c3)C2=O)c(C)n1C	i	i	i	i	96.9
COc1cccc(-n2c(CN3CCN(C)CC3)nc3ccc([N+](=O)[O-])cc3c2=O)c1	i	i	i	i	i
COc1ccc(C(=O)N/N=C/C23CC[C@@H](O)CC2(O)CC[C@@H]2[C@@H]3CCC3(C)C(C4=CC(=O)OC4)CCC23O)cc1 (stereo partly drawn)	i	i	+	i	i
N#CC(C#N)=Cc1ccc(N2CCOCC2)cc1	i	i	i	i	i
CCOC(=O)c1cc2c(cn1)[C@@H](CCO)NC2	i	i	i	i	i
CN(C)[C@@H]1C(=O)C(C(N)=O)=C(O)[C@@]2(O)C(=O)C3=C(O)c4c(O)cccc4[C@@](C)(O)[C@H]3[C@H](O)[C@@H]12	i	20.4!	i	i	i
c1ccc2c(CN3CCCCCCC3)c[nH]c2c1	i	i	+	i	i
COc1ccc(N2C(=O)/C(=C/c3ccc(N(C)C)o3)C(=O)NC2=S)cc1	i	i	i	54.9	i
CCCCCCC(=O)N/N=C/c1c(O)n(C2CC2)c(=S)[nH]c1=O	i	i	i	i	i
SMILES	CRFR2-BP antag	RTF Ca sens inh	Myeloid diff 2	RTF Ca sens act	CRFBP-R2 agonist
C[n+]1ccc(-c2ccccc2)c2ccccc21	i	i	+	i	i
CC1CCCCC1NC(=O)CNC(=S)N1CC2CC(C1)c1cccc(=O)n1C2 (stereo not drawn)	i	i	i	i	i
CCOC(=O)C(NC(=O)C(Cc1ccc(N(CCCl)CCCl)cc1)NC(C)=O)C(C)C (stereo not drawn)	i	i	i	i	i
COc1ccc(N2C(=O)NC(=O)/C(=C\c3ccc([N+](=O)[O-])s3)C2=O)cc1	i	i	i	i	i
O=C1NC(=O)N(c2ccc(F)cc2)C(=O)/C1=C/c1ccc(N2CCOCC2)cc1	i	i	i	i	i
O=c1c2ccccc2nc(N2CCCC2)n1-c1ccc(Cl)cc1	63.7	i	i	i	i
Cc1cc(C=C(C#N)C#N)ccc1N1CCCC1	i	i	i	i	76.0
